Laboratory results reported in PubChem BioAssay AID1159580 (chemical genetic matrix, 2015).
Among all 5,500 compounds or so, about 2,000 (36%) were called active. Inconclusive results (about 18%) are left out. Cut-off read from the data, not from the text of the source: active = normalized growth mostly below about 0.91 (no sharp cut-off); inconclusive = no clear call, values can overlap the other calls; inactive = mostly above about 0.92. Some of the results follow.

Assay: chemical genetic growth profiling, strain panel (AID 1159580);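 note: tested at 20 µM; growth read once vehicle control cultures reached saturation at 30 °C; 1 = growth at the plate median or of vehicle wells; lower values mean less growth of the strain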
Conditions: growth OD

Measured: normalized growth

COc1cc(O)c(C(=O)O)c(O)c1
active: S. cerevisiae deletion strains, locus YLR113W, strain HOG1, stronger effect = lower value 0.83 | S. cerevisiae deletion strains, locus YPL256C, strain CLN2, stronger effect = lower value 0.824
inactive: S. cerevisiae deletion strains, locus YJR075W, strain HOC1, stronger effect = lower value 1 | S. cerevisiae deletion strains, locus YKL009W, strain mrt4, stronger effect = lower value 1.01 | S. cerevisiae deletion strains, locus YKL068W, stronger effect = lower value 0.954 | S. cerevisiae deletion strains, locus YKL085W, strain MDH1 (second series), stronger effect = lower value 0.961 | S. cerevisiae deletion strains, locus YKL085W, strain MDH1, stronger effect = lower value 0.961 | S. cerevisiae deletion strains, locus YKL160W, strain elf1, stronger effect = lower value 1 | S. cerevisiae deletion strains, locus YKL190W, strain CNB1, stronger effect = lower value 1.01 | S. cerevisiae deletion strains, locus YKR001C, strain vps1, stronger effect = lower value 1.02 | S. cerevisiae deletion strains, locus YKR026C, strain gcn3, stronger effect = lower value 0.986 | S. cerevisiae deletion strains, locus YKR091W, strain srl3, stronger effect = lower value 0.991 | S. cerevisiae deletion strains, locus YLL001W, strain dnm1, stronger effect = lower value 0.981 | S. cerevisiae deletion strains, locus YLL026W, stronger effect = lower value 1 | S. cerevisiae deletion strains, locus YLL041C, strain sdh2, stronger effect = lower value 0.986 | S. cerevisiae deletion strains, locus YLR027C, strain aat2, stronger effect = lower value 0.983 | S. cerevisiae deletion strains, locus YLR039C, strain RIC1, stronger effect = lower value 1.06 | S. cerevisiae deletion strains, locus YLR058C, strain SHM2, stronger effect = lower value 1 | S. cerevisiae deletion strains, locus YLR102C, strain apc9, stronger effect = lower value 0.997 | S. cerevisiae deletion strains, locus YLR221C, strain rsa3, stronger effect = lower value 1 | S. cerevisiae deletion strains, locus YLR258W, strain gsy2, stronger effect = lower value 0.998 | S. cerevisiae deletion strains, locus YLR262C, strain YPT6 (second series), stronger effect = lower value 1.02 | S. cerevisiae deletion strains, locus YLR262C, strain YPT6, stronger effect = lower value 1.02 | S. cerevisiae deletion strains, locus YLR268W, strain sec22, stronger effect = lower value 0.995 | S. cerevisiae deletion strains, locus YLR320W, strain mms22, stronger effect = lower value 1.01 | S. cerevisiae deletion strains, locus YLR330W, strain CHS5, stronger effect = lower value 0.991 | S. cerevisiae deletion strains, locus YLR342W, strain FKS1 (second series), stronger effect = lower value 1.06 | S. cerevisiae deletion strains, locus YLR342W, strain FKS1, stronger effect = lower value 0.99 | S. cerevisiae deletion strains, locus YLR357W, strain rsc2, stronger effect = lower value 1.01 | S. cerevisiae deletion strains, locus YLR370C, strain arc18, stronger effect = lower value 0.99 | S. cerevisiae deletion strains, locus YLR371W, strain rom2, stronger effect = lower value 0.999 | S. cerevisiae deletion strains, locus YLR384C, strain iki3, stronger effect = lower value 0.985 | S. cerevisiae deletion strains, locus YLR418C, strain cdc73, stronger effect = lower value 1.01 | S. cerevisiae deletion strains, locus YML016C, strain PPZ1, stronger effect = lower value 0.999 | S. cerevisiae deletion strains, locus YML032C, strain rad52, stronger effect = lower value 1.04 | S. cerevisiae deletion strains, locus YML120C, strain ndi1, stronger effect = lower value 0.998 | S. cerevisiae deletion strains, locus YML124C, strain tub3, stronger effect = lower value 0.992 | S. cerevisiae deletion strains, locus YMR058W, strain fet3, stronger effect = lower value 0.999 | S. cerevisiae deletion strains, locus YMR078C, strain ctf18, stronger effect = lower value 1.01 | S. cerevisiae deletion strains, locus YMR125W, strain sto1, stronger effect = lower value 0.973 | S. cerevisiae deletion strains, locus YMR129W, stronger effect = lower value 0.986 | S. cerevisiae deletion strains, locus YMR205C, strain PFK2, stronger effect = lower value 1.01 | S. cerevisiae deletion strains, locus YMR223W, strain ubp8, stronger effect = lower value 1.03 | S. cerevisiae deletion strains, locus YMR231W, strain pep5, stronger effect = lower value 0.984 | S. cerevisiae deletion strains, locus YMR263W, strain SAP30, stronger effect = lower value 1 | S. cerevisiae deletion strains, locus YMR307W, strain GAS1, stronger effect = lower value 1.03 | S. cerevisiae deletion strains, locus YNL067W, strain RPL9B, stronger effect = lower value 1 | S. cerevisiae deletion strains, locus YNL071W, strain lat1, stronger effect = lower value 0.99 | S. cerevisiae deletion strains, locus YNL128W, strain TEP1, stronger effect = lower value 1 | S. cerevisiae deletion strains, locus YNL153C, strain GIM3, stronger effect = lower value 0.998 | S. cerevisiae deletion strains, locus YNL183C, strain NPR1, stronger effect = lower value 0.84 | S. cerevisiae deletion strains, locus YNL209W, strain ssb2, stronger effect = lower value 0.981 | S. cerevisiae deletion strains, locus YNL233W, strain BNI4, stronger effect = lower value 1.01 | S. cerevisiae deletion strains, locus YNL248C, strain rpa49, stronger effect = lower value 0.992 | S. cerevisiae deletion strains, locus YNL250W, strain rad50, stronger effect = lower value 0.97 | S. cerevisiae deletion strains, locus YNL271C, strain bni1, stronger effect = lower value 0.945 | S. cerevisiae deletion strains, locus YNL298W, strain CLA4, stronger effect = lower value 0.977 | S. cerevisiae deletion strains, locus YNL307C, strain MCK1, stronger effect = lower value 1.02 | S. cerevisiae deletion strains, locus YNL322C, strain KRE1 (second series), stronger effect = lower value 0.972 | S. cerevisiae deletion strains, locus YNL322C, strain KRE1, stronger effect = lower value 0.99 | S. cerevisiae deletion strains, locus YNR049C, strain mso1, stronger effect = lower value 0.98 | S. cerevisiae deletion strains, locus YNR052C, strain pop2, stronger effect = lower value 1.02 | S. cerevisiae deletion strains, locus YOL006C, strain TOP1, stronger effect = lower value 1.04 | S. cerevisiae deletion strains, locus YOL012C, strain htz1 0.943 | S. cerevisiae deletion strains, locus YOL147C, strain pex11, stronger effect = lower value 1 | S. cerevisiae deletion strains, locus YOR001W, strain rrp6, stronger effect = lower value 0.999 | S. cerevisiae deletion strains, locus YOR061W, strain CKA2, stronger effect = lower value 1.01 | S. cerevisiae deletion strains, locus YOR069W, strain VPS5, stronger effect = lower value 0.993 | S. cerevisiae deletion strains, locus YOR070C, strain gyp1, stronger effect = lower value 0.994 | S. cerevisiae deletion strains, locus YOR080W, strain dia2, stronger effect = lower value 1 | S. cerevisiae deletion strains, locus YOR083W, strain WHI5, stronger effect = lower value 1.01 | S. cerevisiae deletion strains, locus YOR106W, strain vam3, stronger effect = lower value 1.01 | S. cerevisiae deletion strains, locus YOR136W, strain idh2, stronger effect = lower value 1.03 | S. cerevisiae deletion strains, locus YOR144C, strain elg1, stronger effect = lower value 1 | S. cerevisiae deletion strains, locus YOR184W, strain ser1, stronger effect = lower value 1.04 | S. cerevisiae deletion strains, locus YOR231W, strain MKK1, stronger effect = lower value 0.885 | S. cerevisiae deletion strains, locus YOR265W, strain rbl2, stronger effect = lower value 0.997 | S. cerevisiae deletion strains, locus YOR270C, strain vph1, stronger effect = lower value 1.02 | S. cerevisiae deletion strains, locus YOR290C, strain snf2, stronger effect = lower value 1.01 | S. cerevisiae deletion strains, locus YOR316C, strain cot1, stronger effect = lower value 1 | S. cerevisiae deletion strains, locus YPL051W, strain arl3, stronger effect = lower value 0.986 | S. cerevisiae deletion strains, locus YPL055C, strain LGE1, stronger effect = lower value 1.01 | S. cerevisiae deletion strains, locus YPL078C, strain atp4, stronger effect = lower value 0.992 | S. cerevisiae deletion strains, locus YPL106C, strain sse1, stronger effect = lower value 0.982 | S. cerevisiae deletion strains, locus YPL240C, strain hsp82, stronger effect = lower value 1 | S. cerevisiae deletion strains, locus YPL241C, strain CIN2, stronger effect = lower value 0.997 | S. cerevisiae deletion strains, locus YPR119W, strain clb2, stronger effect = lower value 0.987 | S. cerevisiae deletion strains, locus YPR141C, strain kar3, stronger effect = lower value 0.968 | S. cerevisiae deletion strains, locus YPR163C, strain tif3, stronger effect = lower value 1.01 | S. cerevisiae deletion strains, locus YPR167C, strain met16, stronger effect = lower value 1 | S. cerevisiae deletion strains, strain wtn01, stronger effect = lower value 1.01 | S. cerevisiae strains, strain wild type, stronger effect = lower value 1
